We go through 40 compounds from PubChem BioAssay (Tox21).

Inconclusive results are not listed. Where a call stands in place of a potency, no number is given. A number with no mark means an inactive call. Calls of active or inactive are those of the source. The call rests on the fitted dose curve; in most records, active means well fitted cell-killing curve with a large enough effect in the repeat runs; inconclusive means weak or mixed curves; inactive means no such curve, though single readings can be large or run the other way.

The assay can be described thus: qHTS assay to identify small molecule antagonists of the androgen receptor (AR) signaling pathway - cell viability counter screen (AID 743033; further: nearly all actives have a fitted effect of over 45% in size). Conditions: AR-bla HEK293 viability, CellTiter-Glo luminescence, 16 h; series mostly up to 58.5 µM. An excerpt:
National Center for Advancing Translational Sciences [NCATS]
NIH Chemical Genomics Center [NCGC]
U.S. Environmental Protection Agency [EPA]
National Institutes of Environmental Health Sciences [NIEHS]
National Toxicology Program [NTP]
U.S. Food and Drug Administration [FDA]
Androgen receptor (AR), a nuclear hormone receptor, plays a critical role in AR-dependent prostate cancer and other androgen related diseases. Endocrine disrupting chemicals (EDCs) and their interactions with steroid hormone receptors like AR may cause disruption of normal endocrine function as well as interfere with metabolic homeostasis, reproduction, developmental and behavioral functions. To identify the compounds that inhibit AR signaling, GeneBLAzer AR-UAS-bla-GripTite cell line (Invitrogen, Carlsbad, CA, USA) containing a beta-lactamase reporter gene under control of an Upstream Activator Sequence (UAS) stably integrated into HEK293 cells was used to screen the Tox21 10K compound library. The cytotoxicity of the Tox21 compound library against the AR-bla cell line was tested in parallel by measuring the cell viability using CellTiter-Glo assay in the same wells.
Tox21 Assay Protocol Summary:
AR-bla cells were dispensed at 2,000 cells/5 uL of assay medium per well into black wall/clear-bottom 1536-well plates using a Multidrop Combi (ThermoFisher Scientific, Waltham, MA) dispenser. After the assay plates were incubated at a 37C and 5% CO2 for 4 hr, 23 nL of compounds dissolved in DMSO, positive controls or DMSO only was transferred to the assay plate by a Pintool station (Kalypsys, San Diego, CA), followed by addition of 1 uL of agonist (R1881) in culture medium using a Bioraptr Flying Reagent Dispenser (FRD) workstation (Beckman Coulter, Indianapolis, IN, USA). The plates were incubated at a 37C and 5% CO2 for 16 h. After 1 uL of LiveBLAzerTM B/G FRET substrate was added using a Bioraptr FRD, the plates were incubated at room temperature for 2 h and fluorescence intensity was measured by an Envision plate reader (PerkinElmer, Shelton, CT). For cell viability readout that measures cytotoxicity, 4 ul/well of CellTiter-Glo reagent was added into the assay plates using a Bioraptr FRD. After 30 min incubation at room temperature, the luminescence intensity in the plates was measured using a ViewLux (PerkinElmer) plate reader.
Turning to `CCOc1cc(OCC)c(C(C)=O)cc1OCC`, the Potency entry was “inactive”.

Take `C[C@@H](O)[C@H]1C(=O)N2C(C(=O)O)=C(S[C@@H]3CN[C@H](CNS(N)(=O)=O)C3)[C@H](C)[C@H]12`: the Potency entry is “inactive”.

Turning to `CCCCCCCCCCCCCCCCC(=O)O`, the Potency result was “inactive”.

Take `O=C(O)c1cc(C(=O)O)c(C(=O)O)cc1C(=O)O`: the Potency result is “inactive”.

As for `CCCCCCCCCCCCSCCOCCO`, the Potency entry is “inactive”.

Take `CCOC(C)OCC`: the Potency entry is “inactive”.

Turning to `CCN(CCCCOC(=O)c1ccc(OC)c(OC)c1)C(C)Cc1ccc(OC)cc1` (stereo not given), the Potency result is “inactive”.

For the compound `OCC(O)c1ccccc1` (stereo not given), the Potency entry was “inactive”.

Regarding `O=C(Nc1ccc2c(c1)Cc1ccccc1-2)C(F)(F)F`, the Potency entry is “inactive”.

With `Cc1cc(C)c(C)c(O)c1`, the Potency entry was “inactive”.

Take `O=C(c1ccc(Cl)cc1)c1ccc(Cl)cc1`: the Potency result was “inactive”.

With `CCc1c(C)[nH]c2c1C(=O)C(CN1CCOCC1)CC2` (stereo not given), the Potency result is “inactive”.

Take `O=C1OC(=O)C2CC=CCC12` (stereo not given): the Potency result is “inactive”.

On to `O=C(NC1CCN(CCc2c[nH]c3ccccc23)CC1)c1ccccc1`, for which the Potency result was “inactive”.

Regarding `CC(=O)Oc1cccc2c1C(=O)c1c(OC(C)=O)cc(C(=O)O)cc1C2=O`, the Potency result is “inactive”.

In the case of `CC/C=C/CCO`, the Potency result is “inactive”.

Turning to `SCCOCCOCCS`, the Potency result was “inactive”.

Regarding `c1ccc(-c2ccc(-c3ccccc3)cc2)cc1`, the Potency entry is “inactive”.

For `CC(C(=O)O)c1ccc2c(c1)Cc1cccnc1O2` (stereo not given), the Potency result is “inactive”.

For `CC(=O)S[C@H](C(=O)N[C@H]1Cc2ccccc2[C@H]2CCC[C@@H](C(=O)O)N2C1=O)C(C)C`, the Potency entry was “inactive”.

As to `C=C[Si]1(C)O[Si](C)(C=C)O[Si](C)(C=C)O[Si](C)(C=C)O1` (stereo not given), the Potency result is “inactive”.

Take `O=C(O)c1ccccc1[N+](=O)[O-]`: the Potency result was “inactive”.

With `C=CC(O)CCCCC` (stereo not given), the Potency entry is “inactive”.

As for `Cc1c(Nc2ncccc2C(=O)O)cccc1C(F)(F)F`, the Potency entry was “inactive”.

In the case of `O=Cc1ccc(Cl)c([N+](=O)[O-])c1`, the Potency result was “inactive”.

For `C=Cc1ccc(C=C)cc1`, the Potency result was “inactive”.

In the case of `CC(C)Oc1ccccc1O`, the Potency entry was “inactive”.

For `COc1ccc(C(=O)c2ccc(C)cc2)c(O)c1`, the Potency entry is “inactive”.

Take `OCCc1ccncc1`: the Potency entry was “inactive”.

Take `COc1cc(C)c(Cc2cnc(N)nc2N)cc1OC`: the Potency entry was “inactive”.

Consider `CCC(CC)C(=O)O`, for which the Potency result is “inactive”.

Consider `CCCCCCCCCCCCCCCCCCCl`, for which the activity change, negative = cytotoxicity was -8.37% [at 7.04 µM].

For `CCCCOC(=O)C(C)Oc1ccc(Oc2ccc(C(F)(F)F)cn2)cc1` (stereo not given), the Potency result is “inactive”.

Take `O=C1c2ccccc2C(=O)C1c1ccc2ccccc2n1`: the Potency result was “inactive”.

Take `CCCC1CCCC(=O)O1` (stereo not given): the Potency result is “inactive”.

For `CCCCCCCCNC`, the Potency entry was “inactive”.

With `CC(C)CCCCCOC(=O)CS`, the Potency result was “inactive”.

On to `CCCOC(C)=O`, for which the Potency entry was “inactive”.

As to `Cc1nc2sccn2c(=O)c1CCN1CCC(=C(c2ccc(F)cc2)c2ccc(F)cc2)CC1`, the Potency entry was “inactive”.

With `CC(CN=Cc1ccccc1O)N=Cc1ccccc1O` (stereo not given), the Potency result is “inactive”.
